Test [1] is described as follows: NCI Yeast Anticancer Drug Screen. Data for the rad50 strain (AID 155).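 Note: 0% = growth of vehicle-only cultures of the same strain.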 Conditions: S. cerevisiae rad50 strain growth inhibition, active compounds read high. In a few lines: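 A DNA repair-deficient yeast mutant serves as the test organism; compound-induced growth inhibition is calculated against vehicle-treated cells.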
Test [2] can be described thus: NCI Yeast Anticancer Drug Screen. Data for the mec2-1 strain (AID 157). To be noted: S. cerevisiae mec2-1 strain, active compounds read high. In a few lines:
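Readout is yeast growth inhibition, normalised to vehicle-treated controls, in the mec2-1 strain exposed to compound.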

A short description of test [3]: NCI Yeast Anticancer Drug Screen. Data for the sgs1 mgt1 strain (AID 161).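 Note: 0% = growth of cultures given vehicle only.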 To be noted: S. cerevisiae sgs1 mgt1 strain, active compounds read high. In a few lines: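 Compounds are added to genetically altered yeast, and growth is compared with cultures given vehicle alone to give percent inhibition.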
The nature of test [4]: NCI Yeast Anticancer Drug Screen. Data for the cln2 rad14 strain (AID 165).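 Note: 0% = growth equal to vehicle treated cultures.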 To be noted: S. cerevisiae cln2 rad14 strain, active compounds read high. In a few lines: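 Relative to vehicle controls, growth inhibition of compound-treated cln2 rad14 yeast was recorded.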
Test [5] can be described thus: NCI Yeast Anticancer Drug Screen. Data for the bub3 strain (AID 167). To be noted: S. cerevisiae bub3 mutant strain, active compounds read high. In a few lines:
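Inhibition values come from growth of compound-treated mutant yeast normalised to vehicle-treated controls.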

Test [6] can be described thus: NCI Yeast Anticancer Drug Screen. Data for the mlh1 rad18 strain (AID 175). Conditions: S. cerevisiae mlh1 rad18 strain growth inhibition, active compounds read high. In a few lines:
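Test agents were incubated with a yeast strain of defined genotype (DNA damage repair defect). Inhibition of growth was derived by comparison with vehicle-exposed cultures.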

The mark [7] stands for this setting: at 5.0 µM (retest, dose inferred, filed as 0.5).
Setting [8] is: at 50.0 µM (retest, dose inferred, filed as 5.0).

Compounds without any hit were thinned out: in the full panel of roughly 79,000, 15% have a hit. A number with no mark means an inactive call. Activity calls are given as the source filed them. Cut-off read from the data, not from the text of the source: active = growth inhibition above about 70%; inactive = the rest.

`Nc1nc(N)c(-c2ccc(Cl)c(Cl)c2)c(CCc2ccc(CNC(=O)c3ccc(S(=O)(=O)F)cc3)cc2)n1`: the growth inhibition is -4% in test [1] (setting [7]); 87% (active) in test [1] (setting [8]); 46.7% in test [1] (at 50.0 µM); 3% in test [2] (setting [7]); 66% in test [2] (setting [8]); 96.5% (active) in test [2] (at 50.0 µM). Besides, the growth inhibition is 6% in test [3] (setting [7]); 98% (active) in test [3] (setting [8]); 44% in test [3] (at 50.0 µM); -14% in test [4] (setting [7]); 88% (active) in test [4] (setting [8]); 74.6% (active) in test [4] (at 50.0 µM). Also, the growth inhibition was -17% in test [5] (setting [7]); 54% in test [5] (setting [8]); 68.9% in test [5] (at 50.0 µM); 22% in test [6] (setting [7]); 96% (active) in test [6] (setting [8]); 76.2% (active) in test [6] (at 50.0 µM).
As to `[N-]=[N+]=NS(=O)(=O)c1cccc([N+](=O)[O-])c1`, the growth inhibition in test [1] (setting [7]) is 8%; in test [1] (setting [8]) it was 100% (active); in test [1] (at 50.0 µM), 80.2% (active); in test [2] (setting [7]), -17%; in test [2] (setting [8]) it was 100% (active); in test [2] (at 50.0 µM), 87.1% (active). Besides, the growth inhibition in test [3] (setting [7]) is -34%; in test [3] (setting [8]), 99% (active); in test [3] (at 50.0 µM), 89.1% (active); in test [4] (setting [7]) it was 8%; in test [4] (setting [8]), 99% (active); in test [4] (at 50.0 µM), 90.8% (active). Moreover, the growth inhibition in test [5] (setting [7]) was -24%; in test [5] (setting [8]), 100% (active); in test [5] (at 50.0 µM), 90.8% (active); in test [6] (setting [7]) it was -5%; in test [6] (setting [8]), 100% (active); in test [6] (at 50.0 µM), 92.7% (active).
For `CCN(CC)CC(=O)c1ccc2c(ccc3ccccc32)c1`, the growth inhibition was 15% in test [1] (setting [7]); 98% (active) in test [1] (setting [8]); 99.2% (active) in test [1] (at 50.0 µM); 26% in test [2] (setting [7]); 100% (active) in test [2] (setting [8]); 99.5% (active) in test [2] (at 50.0 µM). Besides, the growth inhibition in test [3] (setting [7]) is 6%; in test [3] (setting [8]), 99% (active); in test [3] (at 50.0 µM), 99.5% (active); in test [4] (setting [7]) it was -1%; in test [4] (setting [8]), 97% (active); in test [4] (at 50.0 µM), 99.3% (active). The growth inhibition is 8% in test [5] (setting [7]); 99% (active) in test [5] (setting [8]); 99.2% (active) in test [5] (at 50.0 µM); 43% in test [6] (setting [7]); 99% (active) in test [6] (setting [8]); 99.3% (active) in test [6] (at 50.0 µM).
As for `CCC(C)N1CN(c2ccccc2)C2(CCN(CC3COc4ccccc4O3)CC2)C1=O` (configuration not stated), the growth inhibition was 1% in test [1] (setting [7]); -7% in test [1] (setting [8]); -5.3% in test [1] (at 50.0 µM); -5% in test [2] (setting [7]); 1% in test [2] (setting [8]); 4.4% in test [2] (at 50.0 µM). Further, the growth inhibition in test [3] (setting [7]) is 18%; in test [3] (setting [8]) it was 9%; in test [3] (at 50.0 µM), 18.2%; in test [4] (setting [7]), 11%; in test [4] (setting [8]), 13%; in test [4] (at 50.0 µM), 8.65%. For the same compound, the growth inhibition in test [5] (setting [7]) was 9%; in test [5] (setting [8]), 32%; in test [5] (at 50.0 µM), 66.7%; in test [6] (setting [7]), -26%; in test [6] (setting [8]), 6%; in test [6] (at 50.0 µM), 12.6%.
Consider `Cc1ccc(C(=O)CCl)o1`, for which the growth inhibition was -114% in test [1] (setting [7]); 97% (active) in test [1] (setting [8]); 98.7% (active) in test [1] (at 50.0 µM); -29% in test [2] (setting [7]); 98% (active) in test [2] (setting [8]); 99.7% (active) in test [2] (at 50.0 µM). Moreover, the growth inhibition was -46% in test [3] (setting [7]); 94% (active) in test [3] (setting [8]); 76% (active) in test [3] (at 50.0 µM); -54% in test [4] (setting [7]); 77% (active) in test [4] (setting [8]); 71.4% (active) in test [4] (at 50.0 µM). In addition, the growth inhibition in test [5] (setting [7]) was -34%; in test [5] (setting [8]) it was 98% (active); in test [5] (at 50.0 µM), 99.2% (active); in test [6] (setting [7]), -96%; in test [6] (setting [8]), 95% (active); in test [6] (at 50.0 µM) it was 98.5% (active).
With `O=c1oc2ccccc2c(O)c1C(c1ccco1)c1c(O)c2ccccc2oc1=O`, the growth inhibition in test [1] (setting [7]) is 11%; in test [1] (setting [8]), 22%; in test [1] (at 50.0 µM) it was 79% (active); in test [2] (setting [7]) it was 13%; in test [2] (setting [8]) it was 24%; in test [2] (at 50.0 µM) it was 79.2% (active). For the same compound, the growth inhibition was -6% in test [3] (setting [7]); 43% in test [3] (setting [8]); 44.2% in test [3] (at 50.0 µM); 16% in test [4] (setting [7]); 28% in test [4] (setting [8]); 41.5% in test [4] (at 50.0 µM). The growth inhibition in test [5] (setting [7]) was 9%; in test [5] (setting [8]), 56%; in test [5] (at 50.0 µM), 34.2%; in test [6] (setting [7]), 9%; in test [6] (setting [8]), 19%; in test [6] (at 50.0 µM), 27.5%.
In the case of `C[n+]1ccccc1-c1nc(-c2cccc[n+]2C)nc(-c2cccc[n+]2C)n1`, the growth inhibition was 37% in test [1] (setting [7]); 75% (active) in test [1] (setting [8]); 56.6% in test [1] (at 50.0 µM); 46% in test [2] (setting [7]); 57% in test [2] (setting [8]); 49.6% in test [2] (at 50.0 µM). The growth inhibition in test [3] (setting [7]) was 23%; in test [3] (setting [8]), 69%; in test [3] (at 50.0 µM) it was 79.6% (active); in test [4] (setting [7]), 14%; in test [4] (setting [8]), 51%; in test [4] (at 50.0 µM), 21.9%. Besides, the growth inhibition is 19% in test [5] (setting [7]); 73% (active) in test [5] (setting [8]); 44.9% in test [5] (at 50.0 µM); 37% in test [6] (setting [7]); 82% (active) in test [6] (setting [8]); 84.2% (active) in test [6] (at 50.0 µM).
As for `CCCCCCNC(=O)CI`, the growth inhibition in test [1] (setting [7]) was -3%; in test [1] (setting [8]) it was 88% (active); in test [1] (at 50.0 µM), 42.7%; in test [2] (setting [7]), -2%; in test [2] (setting [8]), 91% (active); in test [2] (at 50.0 µM), 75.2% (active). In addition, the growth inhibition in test [3] (setting [7]) was -5%; in test [3] (setting [8]) it was 87% (active); in test [3] (at 50.0 µM), 16.7%; in test [4] (setting [7]) it was -1%; in test [4] (setting [8]), 46%; in test [4] (at 50.0 µM), -17.4%. Also, the growth inhibition in test [5] (setting [7]) is 5%; in test [5] (setting [8]) it was 84% (active); in test [5] (at 50.0 µM), 59.2%; in test [6] (setting [7]), -3%; in test [6] (setting [8]) it was 93% (active); in test [6] (at 50.0 µM), 50.4%.
On to `CC(=O)O.[Au].c1ccc([PH+](c2ccccc2)c2ccccc2)cc1`, for which the growth inhibition is 99% (active) in test [1] (setting [7]); 98% (active) in test [1] (setting [8]); 98.2% (active) in test [1] (at 50.0 µM); 98% (active) in test [2] (setting [7]); 98% (active) in test [2] (setting [8]); 98.2% (active) in test [2] (at 50.0 µM). The growth inhibition in test [3] (setting [7]) was 99% (active); in test [3] (setting [8]), 55%; in test [3] (at 50.0 µM), 98% (active); in test [4] (setting [7]), 99% (active); in test [4] (setting [8]) it was 96% (active); in test [4] (at 50.0 µM), 98% (active). Besides, the growth inhibition was 100% (active) in test [5] (setting [7]); 98% (active) in test [5] (setting [8]); 98.2% (active) in test [5] (at 50.0 µM); 99% (active) in test [6] (setting [7]); 97% (active) in test [6] (setting [8]); 97.6% (active) in test [6] (at 50.0 µM).

(Values after PubChem BioAssay (NCI).)
